Laboratory results as given in PubChem BioAssay (Tox21).
Several values for one entry are separate records, joined by “and”; a condition that tells them apart may be missing. Equal entries are not always repeated. Inconclusive results are not listed. Where a call stands in place of a potency, no number is given. More than one record can exist for a structure, and the calls need not agree. Activity calls are given as the source filed them. Unless noted, the call rests on the fitted dose curve; in most records, active means well fitted curve in the direction sought with a large enough effect in the repeat runs; inconclusive means weak or mixed curves; inactive means no such curve, though single readings can be large; an effect the other way counts as inactive or inconclusive.

Columns and labels:
[1] = biological target: Thyrotropin-releasing hormone receptor (Homo sapiens) (UniProt P34981); test: qHTS assay to identify small molecule agonists of the thyrotropin-releasing hormone receptor (TRHR) signaling pathway (AID 1346891; calls by dose curve;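 further: HEK293 cells expressing TRHR with calcium dye readout; series mostly up to about 58 µM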)
Sequence of Thyrotropin-releasing hormone receptor (Homo sapiens) (P34981 whole entry, looked up): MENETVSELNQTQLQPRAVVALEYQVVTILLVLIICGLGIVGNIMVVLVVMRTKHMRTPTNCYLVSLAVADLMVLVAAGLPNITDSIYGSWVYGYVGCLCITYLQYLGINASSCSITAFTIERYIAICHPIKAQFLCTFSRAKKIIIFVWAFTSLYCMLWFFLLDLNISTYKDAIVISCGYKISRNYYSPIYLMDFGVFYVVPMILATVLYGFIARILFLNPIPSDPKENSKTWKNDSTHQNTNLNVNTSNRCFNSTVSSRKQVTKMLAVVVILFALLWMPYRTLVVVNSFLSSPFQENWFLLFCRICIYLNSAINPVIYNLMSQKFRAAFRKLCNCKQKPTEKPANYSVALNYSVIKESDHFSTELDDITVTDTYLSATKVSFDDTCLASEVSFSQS
Summary of the method: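 Cells: TRHR-Hek293, seeded and incubated 18 h. Dye loading: 2 h at 37 °C. Compound added from DMSO stock by pin tool. Read-out: kinetic calcium fluorescence over 3 min.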

[2] = Human pregnane X receptor (PXR) small molecule agonists, qHTS cell viability counter screen (AID 1346977); further: nearly all actives have a fitted effect of over 50% in size; further: potency means the concentration at half of the fitted maximal effect
Summary of the method: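 Cytotoxicity counter screen run in the same wells as the PXR luciferase assay, using PXR-Luc HepG2 cells in charcoal-stripped serum medium. Viability: CellTiter-Fluor fluorescence after 24hr compound treatment.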

[3] = Caspase-3/7 induction in HepG2 cells by small molecules, qHTS assay (AID 1346978); further: nearly all actives have a fitted effect of over 15% in size; further: potency means the concentration at half of the fitted maximal effect
Summary of the method: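 Wild-type HepG2 cells (2,000/well) were settled 5 h at 37 C, 5% CO2, then exposed to compounds in DMSO for 17 h. Caspase-3/7 activity was read by luminescence 30 min after adding Caspase-Glo 3/7 reagent at room temperature.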

[4] = Caspase-3/7 induction in CHO-K1 cells by small molecules, qHTS cell viability counter screen (AID 1346979); further: nearly all actives have a fitted effect of over 35% in size; further: potency means the concentration at half of the fitted maximal effect
Summary of the method: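 Cytotoxicity counter screen run in parallel with the caspase-3/7 assay: CHO-K1 cells, 16hr compound treatment at 37C, then CellTiter-Fluor for 1hr before fluorescence reading.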

[5] = Caspase-3/7 induction in CHO-K1 cells by small molecules, qHTS assay (AID 1346980); further: nearly all actives have a fitted effect of over 15% in size
Summary of the method: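 Wild-type cells were seeded at 1,500 per well and settled 5 hr at 37 C, 5% CO2, then exposed to DMSO-dissolved compounds for 17 hr. Caspase-Glo 3/7 reagent was added, and luminescence was read after 30min at room temperature.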

[6] = Caspase-3/7 induction in HepG2 cells by small molecules, qHTS cell viability counter screen (AID 1346981); further: nearly all actives have a fitted effect of over 30% in size; further: potency means the concentration at half of the fitted maximal effect
Summary of the method: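 In this quantitative HTS counter screen, compounds delivered in DMSO were left on unmodified HepG2 cells for 16 hr at 37 C. Viability was then determined fluorometrically with CellTiter-Fluor, in parallel with caspase-3/7 induction in the same wells.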

[7] = biological target: Nuclear receptor subfamily 1 group I member 2 (Homo sapiens) (UniProt O75469); test: Human pregnane X receptor (PXR) small molecule agonists, qHTS assay (AID 1346982); further: nearly all actives have a fitted effect of over 35% in size; further: potency means the concentration at half of the fitted maximal effect
Sequence of Nuclear receptor subfamily 1 group I member 2 (Homo sapiens) (O75469 whole entry, looked up): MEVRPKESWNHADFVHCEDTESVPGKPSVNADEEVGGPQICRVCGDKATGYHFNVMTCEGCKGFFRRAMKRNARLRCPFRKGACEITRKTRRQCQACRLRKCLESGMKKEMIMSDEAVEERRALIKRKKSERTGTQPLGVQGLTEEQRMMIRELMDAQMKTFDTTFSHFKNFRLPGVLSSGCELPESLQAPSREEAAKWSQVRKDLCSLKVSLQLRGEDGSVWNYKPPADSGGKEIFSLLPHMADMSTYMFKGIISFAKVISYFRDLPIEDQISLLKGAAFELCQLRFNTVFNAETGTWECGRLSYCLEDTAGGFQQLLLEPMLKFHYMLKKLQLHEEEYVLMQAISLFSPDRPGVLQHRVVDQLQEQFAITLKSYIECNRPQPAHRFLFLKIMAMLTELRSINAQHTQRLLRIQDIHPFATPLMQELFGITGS
Summary of the method: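 Reporter HepG2 cells expressing PXR-Luc are cultured in charcoal-stripped FBS (5%), treated with compounds for 24 hr at 37 C, and assayed by ONE-Glo luminescence after 30 min at room temperature.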

[8] = biological target: Cytochrome P450 2D6 (Homo sapiens) (UniProt P10635); test: Cytochrome P450 Family 2 Subfamily D Member 6 (CYP2D6) small molecule antagonists: luciferase reporter qHTS assay (AID 1671196); further: nearly all actives have a fitted effect of over 50% in size; further: potency means the concentration at half of the fitted maximal effect
Sequence of Cytochrome P450 2D6 (Homo sapiens) (P10635 whole entry, looked up): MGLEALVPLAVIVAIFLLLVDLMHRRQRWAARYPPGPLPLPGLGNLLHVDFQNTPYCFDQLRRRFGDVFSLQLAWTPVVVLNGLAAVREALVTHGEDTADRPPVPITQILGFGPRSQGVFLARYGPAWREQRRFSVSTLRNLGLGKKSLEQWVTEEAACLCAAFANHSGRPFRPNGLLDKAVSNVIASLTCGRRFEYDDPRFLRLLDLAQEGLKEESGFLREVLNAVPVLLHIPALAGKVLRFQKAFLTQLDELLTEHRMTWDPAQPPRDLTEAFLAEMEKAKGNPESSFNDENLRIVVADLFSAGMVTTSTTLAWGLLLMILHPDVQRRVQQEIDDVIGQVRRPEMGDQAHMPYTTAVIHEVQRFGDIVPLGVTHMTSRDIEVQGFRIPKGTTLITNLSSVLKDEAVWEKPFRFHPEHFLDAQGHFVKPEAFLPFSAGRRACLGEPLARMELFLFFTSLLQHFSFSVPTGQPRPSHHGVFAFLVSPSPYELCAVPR
Summary of the method: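 Test chemicals meet CYP2D6 plus proluciferin substrate (10 min, RT); NADPH regenerating solution then drives turnover for 1 h. Detection reagent halts the reaction; luminescence measured after 20 min.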

[9] = biological target: Cytochrome P450 2C19 (Homo sapiens) (UniProt P33261); test: Cytochrome P450 Family 2 Subfamily C Member 19 (CYP2C19) small molecule antagonists: luciferase reporter qHTS assay (AID 1671197); further: nearly all actives have a fitted effect of over 65% in size; further: potency means the concentration at half of the fitted maximal effect
Sequence of Cytochrome P450 2C19 (Homo sapiens) (P33261 whole entry, looked up): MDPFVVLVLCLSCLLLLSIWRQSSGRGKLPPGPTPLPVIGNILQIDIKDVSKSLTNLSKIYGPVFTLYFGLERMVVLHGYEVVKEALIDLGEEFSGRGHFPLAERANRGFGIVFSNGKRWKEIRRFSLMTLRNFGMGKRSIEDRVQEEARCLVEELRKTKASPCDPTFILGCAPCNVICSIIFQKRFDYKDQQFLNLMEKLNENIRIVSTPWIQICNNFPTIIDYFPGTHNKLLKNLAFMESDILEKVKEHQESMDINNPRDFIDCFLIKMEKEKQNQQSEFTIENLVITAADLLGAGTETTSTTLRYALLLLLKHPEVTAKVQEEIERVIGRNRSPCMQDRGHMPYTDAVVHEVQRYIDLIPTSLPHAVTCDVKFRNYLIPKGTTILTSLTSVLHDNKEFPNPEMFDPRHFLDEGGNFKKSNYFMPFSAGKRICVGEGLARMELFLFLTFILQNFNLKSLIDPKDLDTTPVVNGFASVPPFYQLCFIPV
Summary of the method: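 Quantitative high-throughput screen of the Tox21 library using CYP2C19 with proluciferin substrate. Reaction: NADPH regeneration, 37C, 1 h, after 10 min compound preincubation at room temperature. Readout: luminescence.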

[10] = biological target: Cytochrome P450 2C9 (Homo sapiens) (UniProt P11712); test: Cytochrome P450 Family 2 Subfamily C Member 9 (CYP2C9) small molecule antagonists: luciferase reporter qHTS assay (AID 1671198); further: nearly all actives have a fitted effect of over 50% in size; further: potency means the concentration at half of the fitted maximal effect
Sequence of Cytochrome P450 2C9 (Homo sapiens) (P11712 whole entry, looked up): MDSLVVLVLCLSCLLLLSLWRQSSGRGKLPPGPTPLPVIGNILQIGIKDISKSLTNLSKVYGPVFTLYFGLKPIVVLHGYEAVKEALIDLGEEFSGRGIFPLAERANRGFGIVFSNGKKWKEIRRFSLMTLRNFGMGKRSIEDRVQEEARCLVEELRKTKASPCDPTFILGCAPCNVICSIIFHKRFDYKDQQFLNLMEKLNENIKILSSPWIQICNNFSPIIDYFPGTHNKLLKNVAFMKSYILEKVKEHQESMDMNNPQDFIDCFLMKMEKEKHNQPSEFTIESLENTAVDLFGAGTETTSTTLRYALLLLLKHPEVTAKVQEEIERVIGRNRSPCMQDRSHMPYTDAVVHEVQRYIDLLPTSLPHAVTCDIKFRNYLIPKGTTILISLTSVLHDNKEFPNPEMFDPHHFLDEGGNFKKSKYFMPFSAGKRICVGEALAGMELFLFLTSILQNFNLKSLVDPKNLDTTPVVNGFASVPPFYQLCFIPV
Summary of the method: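 CYP2C9 activity was measured with a P450-Glo proluciferin substrate. Enzyme–substrate mix was held with compound for 10 min at room temperature, then NADPH regeneration solution was added for 1 h at 37C. Luciferin product was read as luminescence.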

[11] = biological target: Cytochrome P450 1A2 (Homo sapiens) (UniProt P05177); test: Cytochrome P450 Family 1 Subfamily A Member 2 (CYP1A2) small molecule antagonists: luciferase reporter qHTS assay (AID 1671199); further: nearly all actives have a fitted effect of over 50% in size; further: potency means the concentration at half of the fitted maximal effect
Sequence of Cytochrome P450 1A2 (Homo sapiens) (P05177 whole entry, looked up): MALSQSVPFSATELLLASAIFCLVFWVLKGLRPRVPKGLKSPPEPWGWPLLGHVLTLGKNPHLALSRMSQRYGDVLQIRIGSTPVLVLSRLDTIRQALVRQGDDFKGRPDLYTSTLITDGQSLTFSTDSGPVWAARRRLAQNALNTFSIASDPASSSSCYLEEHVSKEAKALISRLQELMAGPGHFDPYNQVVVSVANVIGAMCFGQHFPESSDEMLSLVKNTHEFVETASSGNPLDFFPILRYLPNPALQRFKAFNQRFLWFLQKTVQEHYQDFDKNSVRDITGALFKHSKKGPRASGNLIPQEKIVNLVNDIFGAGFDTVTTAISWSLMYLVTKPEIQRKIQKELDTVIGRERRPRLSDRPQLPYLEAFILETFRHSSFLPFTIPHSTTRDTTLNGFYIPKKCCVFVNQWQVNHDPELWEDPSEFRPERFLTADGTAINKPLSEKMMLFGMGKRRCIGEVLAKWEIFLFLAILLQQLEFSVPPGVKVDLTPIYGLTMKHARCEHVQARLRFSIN
Summary of the method: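 Steps: enzyme-substrate mix dispensed; test compounds and furafylline control pinned in; 10 min room temperature; NADPH regeneration solution added, 1 h; reaction stopped with luciferin detection reagent; luminescence read after 20 min.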

[12] = biological target: Voltage-gated inwardly rectifying potassium channel KCNH2 (Homo sapiens) (UniProt Q12809); test: Human Ether-a-go-go-Related Gene (hERG) channel small molecule antagonists: fluorescence cell-based qHTS assay (AID 1671200); further: nearly all actives have a fitted effect of over 50% in size; further: potency means the concentration at half of the fitted maximal effect
Sequence of Voltage-gated inwardly rectifying potassium channel KCNH2 (Homo sapiens) (Q12809 whole entry, looked up): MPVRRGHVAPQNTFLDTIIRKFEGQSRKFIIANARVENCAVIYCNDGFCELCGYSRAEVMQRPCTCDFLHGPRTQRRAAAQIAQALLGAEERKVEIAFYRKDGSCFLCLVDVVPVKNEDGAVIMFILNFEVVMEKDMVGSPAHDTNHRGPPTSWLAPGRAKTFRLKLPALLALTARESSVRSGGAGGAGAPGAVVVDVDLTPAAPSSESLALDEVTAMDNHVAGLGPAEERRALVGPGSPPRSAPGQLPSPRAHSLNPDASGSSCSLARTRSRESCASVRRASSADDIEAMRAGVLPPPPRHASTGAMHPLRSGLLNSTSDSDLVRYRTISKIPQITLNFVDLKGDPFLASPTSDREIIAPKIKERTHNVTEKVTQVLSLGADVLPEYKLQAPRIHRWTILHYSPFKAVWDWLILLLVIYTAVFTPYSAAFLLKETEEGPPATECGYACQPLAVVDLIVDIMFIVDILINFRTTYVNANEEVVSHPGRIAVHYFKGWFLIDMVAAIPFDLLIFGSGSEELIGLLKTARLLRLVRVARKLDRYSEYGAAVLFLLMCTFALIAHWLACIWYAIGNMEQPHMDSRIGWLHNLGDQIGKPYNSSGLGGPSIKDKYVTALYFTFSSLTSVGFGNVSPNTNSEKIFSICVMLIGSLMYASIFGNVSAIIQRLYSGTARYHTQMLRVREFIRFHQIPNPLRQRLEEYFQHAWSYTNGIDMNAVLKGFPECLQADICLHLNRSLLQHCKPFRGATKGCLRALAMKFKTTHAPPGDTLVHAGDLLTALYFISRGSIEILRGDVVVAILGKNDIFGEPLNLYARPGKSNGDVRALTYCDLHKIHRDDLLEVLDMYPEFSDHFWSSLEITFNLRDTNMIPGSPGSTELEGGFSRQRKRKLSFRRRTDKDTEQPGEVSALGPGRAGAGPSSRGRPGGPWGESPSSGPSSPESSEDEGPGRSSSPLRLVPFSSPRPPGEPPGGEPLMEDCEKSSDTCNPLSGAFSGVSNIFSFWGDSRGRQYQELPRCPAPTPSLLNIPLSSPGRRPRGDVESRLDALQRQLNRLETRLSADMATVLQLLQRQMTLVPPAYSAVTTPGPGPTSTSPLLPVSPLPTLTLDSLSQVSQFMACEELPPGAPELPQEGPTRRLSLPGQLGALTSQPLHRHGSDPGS
Summary of the method: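 Fluorescence at 540 nm emission (480 nm excitation) was recorded kinetically for 2 min at 1-second intervals once the thallium-containing stimulus reached cells previously loaded with FluxOR II dye.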

[13] = biological target: Cytochrome P450 3A4 (Homo sapiens) (UniProt P08684); test: Cytochrome P450 Family 3 Subfamily A Member 4 (CYP3A4) small molecule antagonists: luciferase reporter qHTS assay (AID 1671201)
Sequence of Cytochrome P450 3A4 (Homo sapiens) (P08684 whole entry, looked up): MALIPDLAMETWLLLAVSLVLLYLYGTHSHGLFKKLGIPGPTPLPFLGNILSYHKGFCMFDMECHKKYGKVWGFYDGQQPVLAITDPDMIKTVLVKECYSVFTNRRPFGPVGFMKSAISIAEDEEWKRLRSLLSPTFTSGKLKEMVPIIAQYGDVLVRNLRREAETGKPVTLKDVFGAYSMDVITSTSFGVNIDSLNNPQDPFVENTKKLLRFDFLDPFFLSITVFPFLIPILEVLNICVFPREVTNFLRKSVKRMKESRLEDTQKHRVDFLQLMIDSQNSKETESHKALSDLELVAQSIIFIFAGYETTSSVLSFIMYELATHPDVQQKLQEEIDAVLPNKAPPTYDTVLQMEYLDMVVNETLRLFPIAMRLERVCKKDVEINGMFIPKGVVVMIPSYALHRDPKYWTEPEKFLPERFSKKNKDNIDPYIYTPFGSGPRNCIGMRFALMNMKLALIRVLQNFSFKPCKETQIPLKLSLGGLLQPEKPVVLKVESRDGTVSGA
Summary of the method: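 qHTS, 1536-well. CYP3A4 + proluciferin substrate, cpd 10 min RT → NADPH regen 1 h RT → detection reagent 20 min → luminescence (RLU). Ketoconazole positive control.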

[14] = biological target: Nuclear receptor subfamily 1 group I member 2 (Rattus norvegicus) (UniProt Q9R1A7); test: Rat pregnane X receptor (rPXR) activation by small molecules, qHTS assay (AID 1346983); settings: rPXR luciferase reporter cells, One-Glo luminescence, 24 h; max activation: stronger effect = higher value; further: nearly all actives have a fitted effect of over 20% in size
Sequence of Nuclear receptor subfamily 1 group I member 2 (Rattus norvegicus) (Q9R1A7 whole entry, looked up): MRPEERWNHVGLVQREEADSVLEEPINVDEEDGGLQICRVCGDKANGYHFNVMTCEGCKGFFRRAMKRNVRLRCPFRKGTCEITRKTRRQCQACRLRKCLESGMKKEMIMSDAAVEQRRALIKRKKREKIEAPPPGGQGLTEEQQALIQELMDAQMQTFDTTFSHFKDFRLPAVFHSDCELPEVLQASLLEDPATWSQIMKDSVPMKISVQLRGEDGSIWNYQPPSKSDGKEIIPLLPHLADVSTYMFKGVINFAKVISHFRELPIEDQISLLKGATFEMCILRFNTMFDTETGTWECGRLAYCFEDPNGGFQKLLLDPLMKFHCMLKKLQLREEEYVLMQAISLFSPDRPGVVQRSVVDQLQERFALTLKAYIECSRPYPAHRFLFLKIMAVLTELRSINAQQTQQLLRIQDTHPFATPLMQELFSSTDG
Summary of the method: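 Cell-based rPXR luciferase reporter assay, 2,000 cells per well, rested 5hr at 37 C before compound addition in DMSO, then 24 hr at 37 C. One-Glo reagent was added and luminescence read after 30 min at room temperature.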

[15] = biological target: Nuclear receptor subfamily 1 group I member 2 (Homo sapiens) (UniProt O75469); test: Human pregnane X receptor (PXR) activation by small molecules, qHTS assay (AID 1346985); further: nearly all actives have a fitted effect of over 40% in size
Summary of the method: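 DPX-2 cells (HepG2 co-transfected with a PXR response element and a CYP3A4-promoter luciferase construct) were seeded at 2,000 per well, rested 5 hr at 37C, then exposed to DMSO-dissolved compounds for 24 hr. Activation was read as luciferase luminescence.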

| SMILES | Potency [1] | Potency [2] | Potency [3] | Potency [4] | outcome [5] | Potency [6] | Potency [7] | Potency [8] | Potency [9] | Potency [10] | Potency [11] | Potency [12] | Potency [13] | max activation [14] | Potency [15] |
| --- | --- | --- | --- | --- | --- | --- | --- | --- | --- | --- | --- | --- | --- | --- | --- |
| CN/C(=C\[N+](=O)[O-])NCCSCc1ccc(CN(C)C)o1 | inactive | inactive | inactive | inactive | inactive | inactive | inactive | inactive | inactive | inactive | inactive and 24.5 µM (active) | inactive | inactive |  |  |
| C=CCOC(=O)CC(C)C | inactive | inactive | inactive | inactive | inactive | inactive | inactive | inactive | inactive | inactive | inactive |  | inactive |  |  |
| CC(C)CC(C)CC(O)CC(C)C (stereo unspecified) | inactive | inactive | inactive | inactive | inactive | inactive | inactive | inactive | inactive | inactive | inactive | inactive | inactive |  |  |
| C=C(C)C(N)=O | inactive | inactive | inactive | inactive | inactive | inactive | inactive | inactive | inactive |  | inactive |  | inactive |  |  |
| O=C(O)Cc1cccc2ccccc12 | inactive | inactive | inactive |  | inactive | inactive | inactive | inactive and 6.33 µM (active) | inactive | inactive | 33.5 µM (active) and 43.5 µM (active) | inactive | inactive | -6.88% (inactive) | inactive |
| O=C1OC(c2ccc(O)cc2)(c2ccc(O)cc2)c2ccccc21 |  | 50.1 µM (active) and inactive | inactive | 30.4 µM (active) and inactive | inactive | inactive | 48.2 µM (active) and 27.3 µM (active) and 23.7 µM (active) | 71 µM (active) and inactive | 28.1 µM (active) and 17.8 µM (active) and 11 µM (active) | 19.9 µM (active) and 20 µM (active) and 12.3 µM (active) | 56 µM (active) and inactive | inactive and 38.9 µM (active) |  |  |  |
| C[C@]12C[C@H](O)[C@H]3[C@@H](CCC4=CC(=O)CC[C@@]43C)[C@@H]1CC[C@@H]2C(=O)CO |  | inactive | inactive | inactive | inactive | inactive | 8.65 µM (active) and 38.6 µM (active) | inactive |  |  |  |  | inactive | -5.48% (inactive) | inactive |
| CC(=O)Oc1ccccc1C(=O)O |  | inactive | inactive | inactive | inactive | inactive | inactive | inactive | 79.2 µM (active) and inactive | inactive | inactive and 24.5 µM (active) |  | inactive |  |  |
| Oc1cccc(O)c1 |  | inactive | 42 µM (active) and inactive | inactive | inactive | inactive | 47.1 µM (active) and inactive | inactive | inactive | inactive | inactive | inactive |  | -3.43% (inactive) | inactive |
| O=C(OCc1ccccc1)c1ccccc1 |  | inactive | inactive | inactive | inactive | inactive | inactive | inactive | 31.8 µM (active) and 39.9 µM (active) and 17.4 µM (active) | 40 µM (active) and 63.3 µM (active) | 31.8 µM (active) and 35.6 µM (active) and 13.8 µM (active) |  | inactive | 0.688% (inactive) | inactive |
| C[C@]12C=CC(=O)C=C1CC[C@@H]1[C@@H]2C(=O)C[C@@]2(C)[C@H]1CC[C@]2(O)C(=O)CO |  | inactive | inactive |  | inactive | inactive |  |  |  |  |  |  |  |  |  |
| Cc1cnc(NC(=O)C2=C(O)c3ccccc3S(=O)(=O)N2C)s1 | inactive | inactive | inactive | 61.3 µM (active) and inactive | inactive | inactive |  | inactive | inactive | 7.98 µM (active) and 11.2 µM (active) and 12.3 µM (active) | inactive | inactive |  |  |  |
| COC(=O)c1ccc(C=O)cc1 |  | inactive | inactive | inactive | inactive | inactive | inactive | inactive | 71 µM (active) and inactive | inactive | 42.3 µM (active) |  | inactive |  |  |
| C=CC(=O)NC(C)(C)CS(=O)(=O)O |  | inactive | inactive | inactive | inactive | inactive | inactive | 49.2 µM (active) and inactive | inactive | inactive | inactive |  | inactive |  |  |
| CCCCCCCCCCCCCC(=O)OC(C)C |  | inactive | inactive | inactive | inactive | inactive | inactive | inactive | inactive | inactive | inactive | inactive | inactive | -1.74% (inactive) | inactive |
| Nc1ccc(N=Nc2ccccc2)c(N)n1 | inactive |  | inactive | 48.8 µM (active) and 48.6 µM (active) and 26.6 µM (active) | inactive | 21.1 µM (active) | 27.4 µM (active) and 27.3 µM (active) and 6.68 µM (active) | 40.1 µM (active) and 35.6 µM (active) and 12.3 µM (active) | 20.1 µM (active) and 28.3 µM (active) and 9.77 µM (active) | 20.1 µM (active) and 28.3 µM (active) and 17.4 µM (active) |  |  |  |  |  |
